Calls of active or inactive are those of the source.
How the values were obtained:
[1] = test system: Plasmodium falciparum Sir2 (PF13_0152, Sir2A); assay: Plasmodium falciparum Sir2A binding compounds – biochemical, small-molecule microarray, 635 nm fluorescence, primary screen (AID 1098); conditions: fluorescence 635 nm, higher = more signal;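 further: score merges spot fluorescence intensity with its signal-to-noise ratio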
[2] = probe aDKK1 binding to arrayed compounds – biochemical, biotinylated probe, 635/667 nm fluorescence, primary screen (AID 1099); conditions: small-molecule microarray, higher = more signal;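 further: score merges 667nm spot fluorescence with signal to noise across triplicate slides; reference of the scale not given here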
[3] = probe aCHRDL2 binding to arrayed compounds – biochemical, biotinylated probe, 635/667 nm fluorescence, primary screen (AID 1100); conditions: small-molecule microarray, higher = more signal
[4] = change in splice reporter luminescence, either direction, cell-based, HEK293, spliceosome inhibition project, primary screen (AID 1101); conditions: HEK293 splicing luciferase reporter, 24 h, higher = more signal, called active from +8 up or from −8 down;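 further: HEK293 cells carrying a splicing-competent luciferase reporter gene; test concentration not given here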
[5] = biological target: Fibroblast growth factor 10 (Homo sapiens) (UniProt O15520); assay: compounds binding fibroblast growth factor 10 – biochemical, small-molecule microarray, 635 nm fluorescence, primary screen (AID 1102); conditions: FGF10 binding, fluorescence 635 nm, higher = more signal
[6] = test system: glycogen synthase kinase-3 (GSK3A per assay name; protocol says GSK3B); assay: compounds binding glycogen synthase kinase-3 – biochemical, small-molecule microarray, 635 nm fluorescence, GSK3A, primary screen (AID 1103); conditions: fluorescence 635 nm, higher = more signal; further: the record names both GSK3A and GSK3B
[7] = biological target: Epidermal growth factor receptor (Homo sapiens) (UniProt P00533); assay: compounds binding epidermal growth factor receptor – biochemical, small-molecule microarray, 635 nm fluorescence, primary screen (AID 1104); conditions: EGFR binding, higher = more signal;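 further: score merges 667 nm emission intensity with spot signal to noise over triplicate slides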
[8] = biological target: Follistatin-related protein 3 (Homo sapiens) (UniProt O95633); assay: compounds binding follistatin-related protein 3 – biochemical, small-molecule microarray, 635 nm fluorescence, primary screen (AID 1105); conditions: FSTL3 binding, higher = more signal;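 further: score merges emission near 667 nm and signal to noise per printed spot across three slides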
[9] = biological target: Dickkopf-related protein 1 (Homo sapiens) (UniProt O94907); assay: small molecules binding DKK1 protein – biochemical, small-molecule microarray, 635 nm fluorescence scan, primary screen (AID 1106); conditions: higher = more signal;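 further: score merges emission near 667 nm with signal to noise over three replicate slides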
[10] = test system: Inhibin beta A chain (activin A); assay: small molecules binding activin A – biochemical, small-molecule microarray, 635 nm fluorescence scan, primary screen (AID 1107); conditions: INHBA, higher = more signal;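 further: mouse activin A protein probed at 4.33 µg/mL on printed slides; score merges bound-protein fluorescence near 667 nm with spot signal-to-noise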

Dickkopf-related protein 1 (Homo sapiens), sequence (O94907 whole entry, looked up): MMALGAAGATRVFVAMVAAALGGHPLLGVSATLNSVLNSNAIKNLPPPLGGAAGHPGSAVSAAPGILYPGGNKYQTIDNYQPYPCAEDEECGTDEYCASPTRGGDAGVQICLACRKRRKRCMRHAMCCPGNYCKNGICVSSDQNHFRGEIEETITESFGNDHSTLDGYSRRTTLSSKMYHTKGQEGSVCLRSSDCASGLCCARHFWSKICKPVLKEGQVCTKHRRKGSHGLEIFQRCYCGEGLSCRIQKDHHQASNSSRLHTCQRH
Epidermal growth factor receptor (Homo sapiens), sequence (P00533 whole entry, looked up): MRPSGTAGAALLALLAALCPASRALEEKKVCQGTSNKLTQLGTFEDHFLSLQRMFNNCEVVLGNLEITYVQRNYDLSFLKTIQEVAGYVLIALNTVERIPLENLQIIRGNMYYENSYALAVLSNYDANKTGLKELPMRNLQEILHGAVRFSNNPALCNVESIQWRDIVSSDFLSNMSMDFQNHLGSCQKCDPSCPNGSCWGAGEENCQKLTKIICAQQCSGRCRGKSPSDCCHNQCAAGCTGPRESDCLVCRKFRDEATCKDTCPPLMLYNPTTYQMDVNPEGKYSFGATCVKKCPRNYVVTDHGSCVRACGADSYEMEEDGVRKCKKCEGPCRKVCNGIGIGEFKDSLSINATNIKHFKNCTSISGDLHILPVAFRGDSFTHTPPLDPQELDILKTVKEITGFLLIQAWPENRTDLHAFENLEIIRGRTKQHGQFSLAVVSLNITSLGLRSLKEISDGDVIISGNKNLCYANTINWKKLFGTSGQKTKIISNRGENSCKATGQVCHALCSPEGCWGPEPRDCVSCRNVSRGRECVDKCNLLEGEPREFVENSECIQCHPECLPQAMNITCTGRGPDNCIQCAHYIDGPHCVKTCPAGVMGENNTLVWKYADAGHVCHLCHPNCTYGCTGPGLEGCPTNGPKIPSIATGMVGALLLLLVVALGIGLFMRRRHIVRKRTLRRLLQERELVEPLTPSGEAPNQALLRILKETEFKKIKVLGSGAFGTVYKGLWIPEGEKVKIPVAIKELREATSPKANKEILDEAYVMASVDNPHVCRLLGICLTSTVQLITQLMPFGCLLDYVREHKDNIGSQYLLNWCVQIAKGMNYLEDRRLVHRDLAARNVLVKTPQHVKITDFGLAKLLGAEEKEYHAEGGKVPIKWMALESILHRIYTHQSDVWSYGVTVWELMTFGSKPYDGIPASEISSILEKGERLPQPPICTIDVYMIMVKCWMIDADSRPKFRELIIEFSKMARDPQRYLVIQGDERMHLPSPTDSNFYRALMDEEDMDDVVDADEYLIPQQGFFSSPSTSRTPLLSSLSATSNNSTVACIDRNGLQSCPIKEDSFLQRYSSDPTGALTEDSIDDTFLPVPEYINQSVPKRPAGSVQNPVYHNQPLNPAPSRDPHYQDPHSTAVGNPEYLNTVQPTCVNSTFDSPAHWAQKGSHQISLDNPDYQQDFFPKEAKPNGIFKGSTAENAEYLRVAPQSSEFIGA
Fibroblast growth factor 10 (Homo sapiens), sequence (O15520 whole entry, looked up): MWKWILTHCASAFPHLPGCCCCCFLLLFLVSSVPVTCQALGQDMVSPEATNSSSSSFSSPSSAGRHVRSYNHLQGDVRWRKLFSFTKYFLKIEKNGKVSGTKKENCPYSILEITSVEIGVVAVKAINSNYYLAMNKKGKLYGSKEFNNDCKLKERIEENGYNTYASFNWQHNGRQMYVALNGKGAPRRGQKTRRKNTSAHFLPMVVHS
Follistatin-related protein 3 (Homo sapiens), sequence (O95633 whole entry, looked up): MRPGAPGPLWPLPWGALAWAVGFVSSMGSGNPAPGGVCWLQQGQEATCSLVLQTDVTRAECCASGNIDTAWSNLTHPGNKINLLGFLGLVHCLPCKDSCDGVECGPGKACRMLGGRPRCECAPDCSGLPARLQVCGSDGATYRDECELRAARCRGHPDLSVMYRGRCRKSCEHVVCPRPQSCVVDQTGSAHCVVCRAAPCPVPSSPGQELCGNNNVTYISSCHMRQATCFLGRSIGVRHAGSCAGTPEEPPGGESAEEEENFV

Row | Structure (SMILES) | composite z-score [1] | composite z-score [2] | composite z-score [3] | z-score [4] | composite z-score [5] | composite z-score [6] | composite z-score [7] | composite z-score [8] | composite z-score [9] | composite z-score [10]
1 | CC1(C)OC[C@@]23C=C(Br)[C@@H](C[C@H]12)[C@@]1(CO1)C3=O | 0.0908 | -0.123 | -0.567 | 0.0884 (inactive) | 0.447 | 0.691 | 0.376 | 0.564 | 0.356 | 0.174
2 | CCCCC(O)C1C=CC2C(=O)NC(=O)C2N1Nc1ccccn1 (stereo not given) | 1.1 | 0.0006 | -0.0537 | 2.17 (inactive) | -0.0249 | 0.0652 | 0.207 | -0.404 | 0.0816 | 0.555
3 | CCOC(=O)C1=CC[C@@H](c2ccccc2)N(S(=O)(=O)c2ccc(C)cc2)[C@H]1C#N | 1.54 | 0.507 | 0.56 | 0.705 (inactive) | 0.417 | 0.73 | -0.106 | -0.111 | -0.377 | -0.0426
4 | O=C1c2ccccc2[C@@]2(Cc3ccccc3N(Cc3ccccc3)C2=O)[C@H](c2ccc(CO)cc2)N1Cc1ccccc1 | 1.45 | 0.617 | 0.819 | 1.18 (inactive) | -0.74 | -1.37 | -0.949 | -0.604 | -0.868 | 0.58
5 | CN(C)C(=O)[C@@]1(CCS(=O)(=O)c2ccccc2)N=C(c2ccc(OCCCO)cc2)O[C@H]1c1ccccc1N=[N+]=[N-] | 1.44 | 0.466 | 0.817 | -0.445 (inactive) | 1.36 | 1.29 | 0.193 | 1.03 | -0.0735 | 0.786
6 | CCCC[C@H]1OB(O)C[C@H]2C1=C(COC)C[C@H]1C(=O)C=CC(=O)[C@H]12 | 0.351 | -0.177 | -0.461 | 0.635 (inactive) | 0.6 | 0.385 | 0.645 | 1.07 | 0.717 | 1.21
7 | C[C@H]1NC(=O)C([C@@H](C)OCc2ccccc2)NC(=O)[C@@]23C(=O)N[C@@H](Cc4ccccc4)C2[C@H](C)[C@@]2(C)O[C@H]2C3/C=C/C/C=C\CNC1=O (stereo not given in full) | 0.0032 | -0.333 | -0.603 | 0.219 (inactive) | 0.699 | -0.3 | 0.281 | 0.511 | 0.722 | 1.43
8 | COC(=O)[C@@]1(Cc2ccc(F)cc2)[C@H]2c3cc(C(=O)N4CCCC4)n(CCO)c3C[C@H]2CN1C(=O)c1ccccc1 | 1.33 | 0.532 | 0.977 | -0.495 (inactive) | 0.597 | -0.166 | -0.244 | -0.479 | -0.572 | 0.671
9 | CC[C@H](C)C(=O)O[C@H]1CC[C@]2(C)C3=C(CCC2C1(C)C)[C@]1(C)CC[C@H]([C@H](C)CCCC(C)C)[C@@]1(C)CC3 (stereo not given in full) | 0.479 | -0.0754 | -0.314 | -0.634 (inactive) | 0.48 | 0.634 | 0.65 | 0.487 | 0.474 | 0.0848
10 | COc1ccccc1CN1C(=O)c2ccccc2[C@](Cc2ccccc2I)(C(=O)NCCCN(C)C)[C@@H]1c1ccc(CO)cc1 | 1.2 | -0.556 | -0.376 | -1.79 (inactive) | -0.0448 | 1.22 | 0.221 | 0.158 | 0.0393 | 0.545
11 | CC(C)C(=C=CC[C@@H](O)c1ccccc1OCCO)C[C@@H](O)c1cc(Cl)cc(Cl)c1O | 0.665 | -0.102 | -0.555 | -1.59 (inactive) | 1.46 | 1.13 | 0.472 | 1.16 | 0.741 | 0.169
12 | COC(=O)[C@@]1(Cc2ccc(F)cc2)[C@H]2c3cc(C(=O)N(C)C)n(CCn4cc([N+](=O)[O-])nc4C)c3C[C@H]2CN1C(=O)c1ccccc1 | 0.445 | 0.539 | 0.648 | 1.11 (inactive) | -0.279 | 0.0339 | -0.0789 | -0.445 | -0.145 | 0.894
13 | COCCOC(=O)N1C(=O)[C@@]2(c3cc(C#CCC(C(=O)OC)C(=O)OC)ccc31)[C@H](C(=O)N1CCc3cc(OC)c(OC)cc3C1)[C@H]1C(=O)O[C@H](c3ccccc3)[C@H](c3ccccc3)N1[C@@H]2c1ccc(O)cc1 | 0.86 | 0.148 | 0.0085 | 1.5 (inactive) | 1.24 | 0.636 | 0.868 | 1.47 | 1.62 | 0.418
14 | COc1ccc([Si](C)(C)[C@H]2[C@H](CCn3cc([C@H](O)c4ccccc4)nn3)O[C@@]3(C(=O)N(c4ccccc4)c4ccccc43)[C@@H]2C)cc1 | 0.459 | -0.125 | 0.0759 | -0.299 (inactive) | 0.355 | -0.44 | -0.166 | 0.34 | -0.0331 | -0.168
